The results in this text go back to PubChem BioAssay AID1053117 (Broad Institute, 2014).

Measured potencies and affinities stand elsewhere. Activity calls are given as the source filed them.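 Rule for the calls: active = compounds lowering cell ATP signal with a fitted half-effect dose at most twice the top valid dose; inconclusive = flat curve with 30 to 70% signal loss, or bad fit; inactive = wrong direction, flat within 30%, or weaker than limit.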

The assay is described as follows: HEK293 cell cytotoxicity, dose response, cytotoxicity control, cherry-picks, set 5 (AID 1053117).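 Note: more negative means greater loss of ATP signal and more cytotoxicity.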 As to conditions: HEK293T viability, CellTiter-Glo ATP luminescence, 72 h; series mostly up to 26 µM.

For the compound `C=C1C(=O)O[C@@H]2C[C@@H](C)[C@@H]3C=CC(=O)[C@@]3(C)[C@@H](O)[C@H]12`, the call was inactive.
